According to PubChem BioAssay (NCATS):
Records with an inconclusive call do not appear. Entries that show only a call come without a potency. Active and inactive are the calls of the source. Calls follow the shape of the dose curve; as a rule, active = well fitted cell-killing curve with a large enough effect; inconclusive = small, poorly fitted or top-dose-only effect; inactive = flat fitted curve, though single readings scatter.

Assay: Cell Viability - LYMP2-002 (AID 977);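 also: compound exposure lasted 24 h at 37 °C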
Settings: LYMP2-002 lymphoblastoid cell viability, qHTS; series mostly up to 92.2 µM
Source text: NIH Chemical Genomics Center [NCGC]
NIH Molecular Libraries Screening Centers Network [MLSCN]
National Institutes of Environmental Health Sciences [NIEHS]
National Toxicology Program [NTP]
We have developed a 1536-well cell-based assay for quantitative high throughput screening (qHTS) against a number of cell lines to determine in vitro cytotoxicity of small molecules. This particular assay uses a human lymphoblastoid cell line (LYMP2-002) purchased from Coriell Institute for Medical Research.
NCGC Assay Protocol Summary:
The CellTiter-Glo luminescent cell viability assay (Promega) is a homogeneous method to measure the number of viable cells in culture. The end point readout of this assay is based on quantitation of intracellular ATP, an indicator of metabolic activity, using the luciferase reaction. Luciferase catalyzes the oxidation of beetle Luciferin to oxyluciferin and light in the presence of ATP. The luminescent signal is proportional to amount of ATP present.
Using the CellTiter-Glo luminescent cell viability assay, the amount of cellular ATP was measured in the lymphoblastoid cell line with complete culture medium following compound treatment for 24 hours. The assay was performed in opaque white Kalypsys 1536-well plates. In the screen, tetraoctylammonium bromide was used as positive control. Library compounds were measured for their ability to cause acute toxicity in the cell line, as reflected by a decrease in intracellular ATP levels, in a concentration-dependent manner. […] AC50 values were determined from concentration-response data modeled with the standard Hill equation.
qHTS protocol for CellTiter Glo lymphoblastoid cellular assay
[Step] [Parameter] [Value] [Description]
1. Reagent; 5 uL; 2500 lymphoblastoid cells/well
2. Time; 5 hr; 37 C incubation
4. Controls; 23 nL; Tetraoctylammonium bromide 6.4pM to 92 uM
5. Time; 24 hr; 37 C incubation
6. Reagent; 5 uL; CellTiter Glo reagent
7. Time; 30 min; Room Temperature
8. Detection; Luminescence; Viewlux plate reader
Keywords: cell viability, cytotoxicity, lymphoblastoid cell line, luminescence, NTPHTS, NTPHTS_NCGC, NIEHS, DSSTox, MLSMR, MLSCN, NIH Roadmap, qHTS, NCGC

SMILES	Potency
ClCC(Br)CBr (stereo not given)	inactive
Nc1ncc([N+](=O)[O-])s1	inactive
CCCCCc1cc(O)cc(O)c1	inactive
CCCCC(CC)COC(=O)c1ccc(C(=O)OCC(CC)CCCC)c(C(=O)OCC(CC)CCCC)c1 (stereo not given)	inactive
O=C(O)CBr	inactive
Cc1ccc(N)cc1Cl	inactive
Clc1ccc(C(Cl)(Cl)Cl)cc1Cl	inactive
C=C(Cl)CSC(=S)N(CC)CC	inactive
Cc1cc(Cl)ccc1O	inactive
C/C=C/C=O	inactive
ClCc1ccccn1	inactive
ClC(Cl)(Cl)C(Cl)(Cl)Cl	inactive
O=Cc1ccc2c(c1)OCO2	inactive
Cc1ccc2c(C)cccc2c1	inactive
Cc1cnc[nH]1	inactive
CCOC(=O)C1OC1(C)c1ccccc1 (stereo not given)	inactive
O=C(O)CCl	inactive
O=[N+]([O-])c1ccc(Cl)c(Cl)c1Cl	inactive
O=c1ccc(=O)[nH][nH]1	inactive
CCCCOC(=O)c1ccccc1N	inactive

SMILES	Potency
Nc1ccc([N+](=O)[O-])cc1N	inactive
CCC[N+](=O)[O-]	inactive
CCSC(=O)N1CCCCCC1	inactive
CN(C)C(=O)Nc1ccc(Cl)cc1	inactive
Nc1ccc(-c2ccc(N)cc2)cc1	inactive
Nc1ccc(Oc2ccc(N)cc2)cc1	inactive
CCCN(CCC)c1c([N+](=O)[O-])cc(C(F)(F)F)cc1[N+](=O)[O-]	inactive
C=CCCC#N	inactive
NC1CCC(CC2CCC(N)CC2)CC1 (stereo not given)	inactive
Oc1cccc(Cl)c1	inactive
CCCCCOC(=O)c1ccccc1C(=O)OCCCCC	inactive
O=S(=O)(O)F	inactive
c1ccc(N=NNc2ccccc2)cc1	inactive
Clc1cc(Cl)c(Cl)c(Cl)c1	inactive
Clc1ccc(Cl)c(Cl)c1	inactive
Oc1cccc(Cl)c1Cl	inactive
C=CC(=O)OCC(CC)CCCC (stereo not given)	inactive
Nc1cc(Cl)cc(Cl)c1	inactive
FC(Cl)(Cl)Cl	inactive
CN(C)c1ccccc1	inactive
